{
  "source": "paper PMC7862700",
  "about": "“An all-to-all approach to the identification of sequence-specific readers for epigenetic DNA modifications on cytosine”",
  "assay_in_all_cases": "DAPPL (digital affinity profiling via proximity ligation, sequencing); 10 mM Tris-HCl pH 7.5, 50 mM NaCl, 1 mM DTT, 4% glycerol, room temperature, 30 min; GST-TFs on glutathione beads, 16-mer random dsDNA library, 0.1% formaldehyde crosslink after washing; high values mean tight binding",
  "details_in_all_cases": "protein: recombinant; tags: N-terminal GST; dsDNA, one strand shown",
  "key": {"FLI1": {"biological_target": "T1, FLI1 (Homo sapiens, UniProt Q01543 1-452)", "T1 sequence": "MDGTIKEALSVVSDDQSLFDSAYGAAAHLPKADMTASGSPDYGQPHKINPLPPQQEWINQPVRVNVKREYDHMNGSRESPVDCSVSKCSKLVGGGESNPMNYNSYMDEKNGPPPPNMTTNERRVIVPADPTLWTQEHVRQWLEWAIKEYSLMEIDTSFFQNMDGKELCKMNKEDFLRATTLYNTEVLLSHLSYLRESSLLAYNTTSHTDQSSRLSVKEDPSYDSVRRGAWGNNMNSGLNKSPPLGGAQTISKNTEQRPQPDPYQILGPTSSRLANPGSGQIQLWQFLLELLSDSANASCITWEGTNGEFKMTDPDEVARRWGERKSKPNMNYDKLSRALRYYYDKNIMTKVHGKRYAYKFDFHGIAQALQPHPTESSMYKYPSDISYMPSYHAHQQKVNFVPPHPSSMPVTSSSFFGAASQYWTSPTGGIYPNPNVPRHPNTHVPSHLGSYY", "summary_of_the_method": "(§1)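 GST fusions of human transcription factors were expressed in yeast and captured with glutathione beads. Once given DNA barcodes and pooled alongside a tag-only sample, they were incubated for 30 min at room temperature with 200 nmole of a random double-stranded 16-mer DNA library in Tris/NaCl/DTT/glycerol buffer, then washed, crosslinked (0.1% formaldehyde), proximity-ligated, PCR-amplified and sequenced on an Illumina NextSeq500. The binding signal of each hexamer is its read frequency for a factor divided by its frequency for the tag-only sample.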"}, "ELK1": {"biological_target": "T2, ELK1 (Homo sapiens, UniProt P19419 1-428)", "T2 sequence": "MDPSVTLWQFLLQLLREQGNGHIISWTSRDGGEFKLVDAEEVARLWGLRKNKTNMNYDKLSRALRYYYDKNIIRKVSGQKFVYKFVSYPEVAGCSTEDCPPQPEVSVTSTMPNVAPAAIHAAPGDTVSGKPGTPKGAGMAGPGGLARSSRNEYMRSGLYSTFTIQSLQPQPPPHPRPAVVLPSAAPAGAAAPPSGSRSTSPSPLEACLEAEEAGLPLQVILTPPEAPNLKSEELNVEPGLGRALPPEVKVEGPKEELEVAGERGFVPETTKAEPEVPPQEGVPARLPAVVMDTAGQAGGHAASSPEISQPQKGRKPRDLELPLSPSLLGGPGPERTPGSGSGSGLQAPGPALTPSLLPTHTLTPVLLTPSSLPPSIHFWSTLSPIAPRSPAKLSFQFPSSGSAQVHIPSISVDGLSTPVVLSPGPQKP", "summary_of_the_method": "as §1"}, "GABPA": {"biological_target": "T3, GABPA (Homo sapiens, UniProt Q06546 1-454)", "T3 sequence": "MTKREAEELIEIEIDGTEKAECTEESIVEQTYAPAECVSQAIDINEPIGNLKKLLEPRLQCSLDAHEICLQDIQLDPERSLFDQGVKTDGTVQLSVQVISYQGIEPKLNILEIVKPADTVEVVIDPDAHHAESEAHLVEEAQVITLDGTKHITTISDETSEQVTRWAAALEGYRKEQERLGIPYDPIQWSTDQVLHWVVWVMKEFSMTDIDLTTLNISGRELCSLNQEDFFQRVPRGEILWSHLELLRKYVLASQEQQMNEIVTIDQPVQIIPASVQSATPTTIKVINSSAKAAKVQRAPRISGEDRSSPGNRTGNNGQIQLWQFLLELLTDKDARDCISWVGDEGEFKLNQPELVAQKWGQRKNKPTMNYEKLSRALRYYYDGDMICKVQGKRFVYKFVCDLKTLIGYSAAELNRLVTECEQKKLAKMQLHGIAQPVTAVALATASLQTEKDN", "summary_of_the_method": "as §1"}, "ERG": {"biological_target": "T4, ERG (Homo sapiens, UniProt P11308 1-479)", "T4 sequence": "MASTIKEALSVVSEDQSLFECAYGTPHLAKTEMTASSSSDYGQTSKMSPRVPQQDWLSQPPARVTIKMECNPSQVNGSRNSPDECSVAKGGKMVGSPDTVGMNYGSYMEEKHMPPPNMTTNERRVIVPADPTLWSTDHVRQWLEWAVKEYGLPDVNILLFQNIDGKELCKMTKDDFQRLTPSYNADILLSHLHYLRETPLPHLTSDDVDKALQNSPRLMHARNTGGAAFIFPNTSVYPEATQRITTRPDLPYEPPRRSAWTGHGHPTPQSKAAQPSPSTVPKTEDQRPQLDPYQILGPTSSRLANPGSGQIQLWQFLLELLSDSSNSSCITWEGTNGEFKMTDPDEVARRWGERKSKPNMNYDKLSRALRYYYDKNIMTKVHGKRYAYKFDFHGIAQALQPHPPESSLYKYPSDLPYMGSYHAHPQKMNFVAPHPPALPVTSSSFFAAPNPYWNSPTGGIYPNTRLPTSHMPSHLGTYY", "summary_of_the_method": "as §1"}, "ELF1": {"biological_target": "ELF1 (Homo sapiens, UniProt P32519 1-619)", "sequence (P32519 whole entry)": "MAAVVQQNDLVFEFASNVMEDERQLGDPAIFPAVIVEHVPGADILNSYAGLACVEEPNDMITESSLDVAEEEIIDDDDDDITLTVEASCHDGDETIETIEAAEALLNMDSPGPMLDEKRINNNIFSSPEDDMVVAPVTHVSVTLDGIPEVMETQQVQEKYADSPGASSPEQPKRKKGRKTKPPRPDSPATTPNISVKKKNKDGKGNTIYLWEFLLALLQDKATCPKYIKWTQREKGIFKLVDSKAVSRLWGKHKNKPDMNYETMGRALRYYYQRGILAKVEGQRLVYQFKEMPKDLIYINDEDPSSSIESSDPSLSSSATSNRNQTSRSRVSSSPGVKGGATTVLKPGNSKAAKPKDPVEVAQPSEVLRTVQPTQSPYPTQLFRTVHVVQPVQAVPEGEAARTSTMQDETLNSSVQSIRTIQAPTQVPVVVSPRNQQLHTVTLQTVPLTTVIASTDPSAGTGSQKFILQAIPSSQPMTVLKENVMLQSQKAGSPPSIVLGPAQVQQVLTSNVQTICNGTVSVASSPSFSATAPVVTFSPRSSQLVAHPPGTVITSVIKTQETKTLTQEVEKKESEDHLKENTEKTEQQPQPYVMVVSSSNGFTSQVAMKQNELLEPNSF", "summary_of_the_method": "as §1"}, "EHF": {"biological_target": "T5, EHF (Homo sapiens, UniProt Q9NZC4 1-300)", "T5 sequence": "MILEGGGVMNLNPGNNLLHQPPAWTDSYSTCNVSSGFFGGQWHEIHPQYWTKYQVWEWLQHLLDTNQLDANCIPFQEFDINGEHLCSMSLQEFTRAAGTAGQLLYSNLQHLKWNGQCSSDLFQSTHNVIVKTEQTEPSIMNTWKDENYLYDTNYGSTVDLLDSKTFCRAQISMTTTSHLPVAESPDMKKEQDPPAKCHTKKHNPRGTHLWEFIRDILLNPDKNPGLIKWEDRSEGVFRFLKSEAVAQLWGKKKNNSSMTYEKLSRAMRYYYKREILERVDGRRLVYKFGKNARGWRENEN", "summary_of_the_method": "as §1"}, "SPI1": {"biological_target": "SPI1 (Homo sapiens, UniProt P17947 1-270)", "summary_of_the_method": "as §1"}, "SPIB": {"biological_target": "SPIB (Homo sapiens, UniProt Q01892 1-262)", "sequence (Q01892 whole entry)": "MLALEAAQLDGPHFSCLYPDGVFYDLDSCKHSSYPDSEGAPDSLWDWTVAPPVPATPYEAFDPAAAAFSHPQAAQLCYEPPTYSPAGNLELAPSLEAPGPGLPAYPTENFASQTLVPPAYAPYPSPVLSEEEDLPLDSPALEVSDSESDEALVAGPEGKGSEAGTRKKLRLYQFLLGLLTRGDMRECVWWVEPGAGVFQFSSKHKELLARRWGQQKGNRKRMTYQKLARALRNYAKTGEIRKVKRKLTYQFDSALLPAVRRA", "summary_of_the_method": "as §1"}, "ELK3": {"biological_target": "T6, ELK3 (Homo sapiens, UniProt P41970 1-407)", "T6 sequence": "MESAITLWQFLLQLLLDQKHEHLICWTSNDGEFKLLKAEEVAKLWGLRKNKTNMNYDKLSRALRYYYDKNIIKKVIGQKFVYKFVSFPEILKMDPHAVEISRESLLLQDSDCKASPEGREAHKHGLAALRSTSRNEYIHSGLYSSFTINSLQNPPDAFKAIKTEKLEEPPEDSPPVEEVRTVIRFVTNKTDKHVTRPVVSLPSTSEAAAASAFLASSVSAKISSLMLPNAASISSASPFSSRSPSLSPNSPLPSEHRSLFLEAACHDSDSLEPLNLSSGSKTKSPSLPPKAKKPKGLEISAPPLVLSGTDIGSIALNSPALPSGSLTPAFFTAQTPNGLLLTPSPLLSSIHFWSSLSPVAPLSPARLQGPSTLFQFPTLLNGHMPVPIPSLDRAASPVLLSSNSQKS", "summary_of_the_method": "as §1"}},
  "data": [
    {"sequence": "ACTACC", "values": [
      {"measurement": "binding signal", "setting": "FLI1", "value": "1.61 fold enrichment (6-mer frequency, TF over GST control)"},
      {"measurement": "binding signal", "setting": "ELK1", "value": "1.72 fold enrichment (6-mer frequency, TF over GST control)"},
      {"measurement": "binding signal", "setting": "GABPA", "value": "1.67 fold enrichment (6-mer frequency, TF over GST control)"},
      {"measurement": "binding signal", "setting": "ERG", "value": "1.63 fold enrichment (6-mer frequency, TF over GST control)"},
      {"measurement": "binding signal", "setting": "ELF1", "value": "1.71 fold enrichment (6-mer frequency, TF over GST control)"},
      {"measurement": "binding signal", "setting": "EHF", "value": "1.51 fold enrichment (6-mer frequency, TF over GST control)"},
      {"measurement": "binding signal", "setting": "SPI1", "value": "1.69 fold enrichment (6-mer frequency, TF over GST control)"},
      {"measurement": "binding signal", "setting": "SPIB", "value": "1.69 fold enrichment (6-mer frequency, TF over GST control)"},
      {"measurement": "binding signal", "setting": "ELK3", "value": "1.63 fold enrichment (6-mer frequency, TF over GST control)"}
    ]}
  ]
}
